PubChem BioAssay AID504734 (The Scripps Research Institute Molecular Screening Center, 2011)
In all, about 340,000 compounds went through this assay and about 730 (0.21%) were called active. Shown is part of a subset that was picked to be rich in actives. Values without a mark were called inactive.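 The calls were made as follows: active = inhibition above the mean over all tested compounds plus 3 SD (cut at about 21% in these data); inactive = the rest.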

Molecular target: Toll-like receptor 9 (Homo sapiens) + Myeloid differentiation primary response protein MyD88 (Homo sapiens) (UniProt Q9NR96+Q99836)
Experiment: disruptors of TLR9 binding to MyD88 – cell-based, CHO, BLA complementation, fluorescence, primary screen (AID 504734);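 also: 0% = DMSO only wells and 100% = clavulanate BLA inhibitor control wells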
Settings: CHO BLA complementation TLR9-MyD88, CCF4 FRET ratio; at 4.98 µM; hits give high values

Chain of Toll-like receptor 9 (Homo sapiens) + Myeloid differentiation primary response protein MyD88 (Homo sapiens) (Q99836 whole entry, looked up): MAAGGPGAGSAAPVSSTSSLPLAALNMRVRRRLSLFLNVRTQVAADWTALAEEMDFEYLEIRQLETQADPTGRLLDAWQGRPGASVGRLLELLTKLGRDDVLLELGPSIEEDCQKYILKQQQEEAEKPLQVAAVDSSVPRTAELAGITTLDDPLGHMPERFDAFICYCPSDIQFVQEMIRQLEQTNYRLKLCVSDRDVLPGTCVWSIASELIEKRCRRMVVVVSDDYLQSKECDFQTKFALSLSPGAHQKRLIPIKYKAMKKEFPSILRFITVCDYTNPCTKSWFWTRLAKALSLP
Chain of Toll-like receptor 9 (Homo sapiens) + Myeloid differentiation primary response protein MyD88 (Homo sapiens) (Q9NR96 whole entry, looked up): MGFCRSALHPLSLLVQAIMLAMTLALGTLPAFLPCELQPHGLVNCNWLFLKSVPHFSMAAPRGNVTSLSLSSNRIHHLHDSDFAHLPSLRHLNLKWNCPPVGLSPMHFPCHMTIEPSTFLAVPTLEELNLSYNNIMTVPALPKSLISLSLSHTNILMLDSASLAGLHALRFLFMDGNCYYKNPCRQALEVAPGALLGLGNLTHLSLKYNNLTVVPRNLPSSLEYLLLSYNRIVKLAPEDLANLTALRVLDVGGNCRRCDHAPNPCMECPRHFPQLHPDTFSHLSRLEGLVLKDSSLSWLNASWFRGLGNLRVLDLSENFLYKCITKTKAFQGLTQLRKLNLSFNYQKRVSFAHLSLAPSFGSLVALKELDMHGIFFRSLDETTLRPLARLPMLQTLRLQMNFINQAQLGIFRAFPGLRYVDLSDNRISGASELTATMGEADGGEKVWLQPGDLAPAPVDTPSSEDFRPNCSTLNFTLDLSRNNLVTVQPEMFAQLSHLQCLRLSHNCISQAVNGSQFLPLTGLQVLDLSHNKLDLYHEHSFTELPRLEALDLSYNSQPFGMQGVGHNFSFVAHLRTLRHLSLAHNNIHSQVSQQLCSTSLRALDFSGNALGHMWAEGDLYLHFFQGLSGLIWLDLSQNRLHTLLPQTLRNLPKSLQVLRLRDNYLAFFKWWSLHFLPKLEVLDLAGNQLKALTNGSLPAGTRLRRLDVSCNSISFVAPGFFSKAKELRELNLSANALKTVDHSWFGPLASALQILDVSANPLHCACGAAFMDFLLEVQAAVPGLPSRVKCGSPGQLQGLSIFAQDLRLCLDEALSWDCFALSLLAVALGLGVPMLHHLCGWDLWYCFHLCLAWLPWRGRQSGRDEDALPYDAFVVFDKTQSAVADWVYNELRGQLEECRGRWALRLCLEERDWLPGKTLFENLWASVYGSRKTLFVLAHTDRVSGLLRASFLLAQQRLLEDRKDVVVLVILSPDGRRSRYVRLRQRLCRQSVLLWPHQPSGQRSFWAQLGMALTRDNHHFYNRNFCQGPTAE

Row | Structure (SMILES) | inhibition
1 | O=[N+]([O-])c1ccc(N=NNc2ccc([N+](=O)[O-])cc2)cc1 | -10.5%
2 | CCN(CC)C(=O)C1=C(C)N(Cc2ccc(OC)cc2)C(=O)C(CC(=O)NCc2ccco2)C1 (stereo not given) | 7.39%
3 | C[C@H](O)[C@@H]1C(=O)N2CCc3c([nH]c4ccccc34)[C@@H]2C[C@@H]1N(C)C(=O)Nc1ccc(F)cc1 | -0.01%
4 | COc1ccc(NS(=O)(=O)c2ccc(NC(=S)NC(=O)/C=C/c3ccc(C)cc3)cc2)nn1 | 4.17%
5 | CCCCCCNC(=O)O[C@]12C[C@@H](C(=O)OC)[C@@H](C(=O)OC)C[C@@]1(O)CN(S(=O)(=O)c1ccc(C)cc1)C2 | -7.21%
6 | O=C1NC(Cc2ccccc2)c2nc3ccc(Br)cc3c(=O)n2-c2cc3ccccc3cc21 (stereo not given) | 4.34%
7 | N#CCCN(C(=S)Nc1ccc(Cl)c(Cl)c1)C1CCCCC1 | 11.8%
8 | O=C1NC(=O)C2C1C(c1ccc([N+](=O)[O-])cc1)=NN2Cc1ccccc1 (stereo not given) | 27.8% (active)
9 | CC(C)CCOc1ccc(C(=O)Nc2cc(S(=O)(=O)N3CCOCC3)ccc2N2CCOCC2)cc1 | 3.89%
10 | Nc1cc(=O)c2[nH]cnc2[nH]1 | 2.53%
11 | O=C1CCC(=O)N1CCC(=O)N(C(=O)NC1CCCCC1)C1CCCCC1 | 4%
12 | CCN(CC)C(=O)c1sc2nc(-c3ccccc3)ccc2c1N | 1.41%
13 | Cc1nc2ccccc2nc1CC(O)(c1ccccc1)c1ccccc1 | 2.03%
14 | CC(OC(=O)c1ccc(NC(=O)CC#N)cc1)C(=O)Nc1ccc(S(=O)(=O)N2CCCC2)cc1 (stereo not given) | 0.94%
15 | CNC(=S)NNC(=O)c1sccc1OCc1ccccc1 | -6.12%
16 | Cc1ccn(CC(=O)NC2CCCN(Cc3ccccc3F)C2)n1 (stereo not given) | 9%
17 | Cc1cc(OCC(=O)Nc2nccs2)c2c(C)c(C)c(=O)oc2c1 | -3.81%
18 | Nc1ccccc1-c1nc2ccncc2[nH]1 | 5.69%
19 | COc1ccc(/C=C/C(=O)OCC(=O)NC2CCCCCC2)cc1OC | -1.25%
20 | CC1(C)CN(Cc2cccnc2)C(=O)[C@H]1CC(=O)Nc1ccc(Br)cc1 | -3.44%
21 | O=[N+]([O-])c1cccc(/C=N/Nc2ncc(Br)cn2)c1 | -10.4%
22 | Cc1cccc(NC(=O)c2nc(S(=O)(=O)Cc3ccccc3)ncc2Cl)c1 | 48.7% (active)
23 | CC1(C)CC(=O)C(C2c3ccccc3S(=O)(=O)c3ccccc32)C(=O)C1 | 22.1% (active)

Row | Structure (SMILES) | inhibition
24 | CC1CC(C)CN(S(=O)(=O)c2cccc(C(=O)N3C(=O)c4cccc(N)c4C3=O)c2)C1 (stereo not given) | -15.2%
25 | COc1ccc(-c2nc3cnccn3c2NC(C)(C)CC(C)(C)C)cc1O | -0.94%
26 | Cc1cc([N+](=O)[O-])ccc1NCc1cccc([N+](=O)[O-])c1 | -1.82%
27 | Cc1[nH]c2ccccc2c1C(=O)C(=O)NCc1nnnn1-c1cccc(F)c1 | 7.75%
28 | O=C(c1c(Cl)nc2sccn12)N1CCCc2ccccc21 | -2.96%
29 | COc1ccc(NC(=O)/C(Cl)=C(/Cl)S(=O)Cc2ccc(C)cc2)cn1 (stereo not given) | 36.2% (active)
30 | Cn1nc(N)c2ncc(C(Cl)(Cl)Cl)nc21 | -17.4%
31 | NS(=O)(=O)c1ccc(CNC(=O)c2cc(S(=O)(=O)N3CCOCC3)ccc2N2CCCC2)cc1 | -5.7%
32 | Cc1nc2ccccn2c(=O)c1NC(=O)c1ccc(Br)o1 | -8.57%
33 | OCCNc1nc(Nc2ccc(Cl)c(Cl)c2)nc2ccccc12 | -0.91%
34 | Cc1nnc(SC(C)C(=O)c2c[nH]c3ccccc23)n1C1CC1 (stereo not given) | -9.37%
35 | O=C(CSc1ccc(Cl)cc1)NC1CC1 | -15.8%
36 | Cc1cc(C)cc(OCC(=O)NNC(=O)CCN2C(=O)c3ccccc3C2=O)c1 | -3.37%
37 | O=C(Nc1cccc2ccccc12)NC1CC1 | 2.15%
38 | COc1ccc([C@H]2N[C@]3(CCCN(CC4CCCCC4)C3=O)[C@H]3C(=O)N(C)C(=O)[C@@H]23)cc1 | 1.4%
39 | CN(Cc1ccccc1)C(=O)c1cccc(C(=O)N(C)Cc2ccccc2)c1 | -10.2%
40 | Brc1ccc(C2=CC(c3ccco3)n3ncnc3N2)cc1 (stereo not given) | 30.4% (active)
41 | O=C(COC(=O)c1c2c(nc3ccccc13)CCCC2)c1ccc(Br)s1 | -5.16%
42 | CN(O)C(=S)c1ccccc1 | 21.8% (active)
43 | CC1(C)OC(=O)C2=C(CC(c3ccccc3)OC2CCc2ccccc2)O1 (stereo not given) | -19.4%
44 | Nc1cccc2c1C(=O)N(Cc1nnc(-c3ccccc3Br)o1)C2=O | 21.2% (active)
45 | Cc1ccccc1OCCOc1ccc([N+](=O)[O-])cc1/C=N/n1cnnc1 | -3.95%
46 | CC1=C(C(=O)OC2CCCCC2)C(c2cccnc2)n2ncnc2N1 (stereo not given) | -0.13%

Row | Structure (SMILES) | inhibition
47 | COc1ccc(S(=O)(=O)N2CCCCC2)cc1C(=O)NC1CCS(=O)(=O)C1 (stereo not given) | -5.76%
48 | C[C@@H]1CN([C@@H](C)CO)C(=O)c2cc(Br)cnc2O[C@@H]1CN(C)C(=O)C1CCCCC1 | 4.79%
49 | CSc1ncccc1C(=O)N1CCCC(Nc2ccc(F)c(F)c2)C1 (stereo not given) | -7.83%
50 | O=C(O)c1ccccc1Cc1ccc(F)c2ccccc12 | 0.89%
51 | O=c1[nH]c2ccccc2n1C1CCN(CCOc2ccccc2)CC1 | -9.37%
52 | Cc1ccc(Cc2c(-c3ccc(C)cc3)nc3c4ccccc4ccn23)cc1 | 0.71%
53 | O=C(CCN1C(=O)c2ccccc2C1=O)NNC(=O)c1ccc(Cl)cc1Cl | 29.1% (active)
54 | COc1ccc(C2CC(c3ccc(C)cc3)Nc3ncnn32)cc1 (stereo not given) | 1.5%
55 | Cc1cc(C)nc(SCc2ccccc2C#N)n1 | 23.9% (active)
56 | COc1cc(C(=O)OCCCN2CCOCC2)cc(OC)c1OC | 1.8%
57 | COCOCCn1cc(CN2CCS(=O)(=O)N(Cc3ccc(-c4ccc(OC)cc4)cc3)C(CC(C)C)C2=O)nn1 (stereo not given) | -1.5%
58 | COc1cc(C(=O)N2C(=O)c3cccc(N)c3C2=O)cc(OC)c1OC | 20.9% (active)
59 | O=C(COC(=O)c1cncc(Br)c1)Nc1ccc(S(=O)(=O)N2CCOCC2)cc1 | -5.67%
60 | Cc1cccc(COc2ccccc2/C=N/Nc2ccc([N+](=O)[O-])cc2)c1 | 21.7% (active)
61 | Nc1nnc(SCC(=O)Nc2ccc3nc(SCC(=O)Nc4ccccc4)sc3c2)s1 | 0.67%
62 | COc1ccc(-c2ccc(Nc3ccc(S(=O)(=O)N4CCCC4)cc3)nn2)cc1OC | -1.95%
63 | O=C(NCCc1cccc(F)c1)C1CC(O)CN1C(=O)Nc1ccccc1 (stereo not given) | -5.73%
64 | COc1ccc(NC(=O)CN2C(=O)NC(C)(c3ccccc3)C2=O)cn1 (stereo not given) | 4.63%
65 | COc1ccc([C@H]2N[C@]3(CCCN(Cc4ccco4)C3=O)[C@H]3C(=O)N(C)C(=O)[C@@H]23)cc1 | -4.25%
66 | C[n+]1ccc(C(=O)NCc2ccccc2)cc1 | -10.2%
67 | COc1ccc(N)cc1NC(=O)CN1CCOCC1 | 3.79%
68 | CSc1nnc(NC(=O)c2nc(S(=O)(=O)Cc3ccc(C)cc3)ncc2Cl)s1 | 4.24%
69 | NC1=CC(=O)C(=O)c2cccnc21 | -3.3%

Row | Structure (SMILES) | inhibition
70 | CN=c1scc(-c2cc(OC)ccc2OC)n1/N=C/c1c(C)[nH]c2ccccc12 | 6.42%
71 | COc1ccc(-c2cnc(SCCNC(=O)c3ccc4c(c3)OCO4)[nH]2)cc1 | -7.86%
72 | O=C1CCC(C(=O)OCC(=O)Nc2ccc(OC(F)F)cc2)=NN1 | -4.91%
73 | CCCCCCN1C[C@@H](O)[C@H](n2cc(COC(=O)c3ccccc3)nn2)C[C@@H]1c1ccc(Cl)cc1 | -2.39%
74 | O=C(O)COc1ccc(/C=N/O)cc1Br | 7.44%
75 | O=C(CNC(=O)OCc1ccccc1)Oc1cc2oc(=O)cc(-c3ccccc3)c2cc1Cl | 27.3% (active)
76 | CC(=O)Nc1ccc(SCC(=O)NC(=O)c2ccc(Cl)cc2)cc1 | -11.6%
77 | COc1ccc(-c2nn(-c3ccccc3)cc2/C=N/Nc2ccccn2)cc1OC | 27.6% (active)
78 | CCN(CC)C(=O)C1=C(C)N(Cc2ccc(OC)cc2)C(=O)C(CC(=O)NCCCCc2ccccc2)C1 (stereo not given) | -3.92%
79 | C[C@H]1Cn2cnc(C(=O)N[C@H](C)c3ccccc3)c2C(=O)N1 | -9.33%
80 | COCCCn1c(C(=O)NC2CCCCC2)cc2c(=O)n3cccc(C)c3nc21 | -12.6%
81 | CCN(CC)CCCC(C)n1c2nc(=O)[nH]c(=O)c-2nc2cc(Cl)ccc21 (stereo not given) | 22.6% (active)
82 | COc1cccc2sc3cc(NCC[C@@H]4CCCN4C)ccc3c(=O)c12 | 0.85%
83 | Cc1cc(C)nc(SCc2cn3c(C)cc(C)nc3n2)n1 | -17%
84 | COc1ccc(CN2C(=O)C(CC(=O)NCCN3CCOCC3)CC(C(=O)N(C(C)C)C(C)C)=C2C)cc1 (stereo not given) | -13.7%
85 | NC(=S)NN=Cc1ccc(OC(=O)COc2cc(Cl)c(Cl)cc2Cl)cn1 | 12.2%
86 | O=C(NCCCNCc1ccccc1)c1ccc(/C=N/O)nc1 | -3.77%
87 | Cc1sc2ncnc(SCC(=O)NC3CCS(=O)(=O)C3)c2c1C (stereo not given) | -4.28%
88 | COc1ccccc1-c1n[nH]nc1C1=CC(=O)CC(C)(C)C1 | 9.73%
89 | O=C(NCCN1CCOCC1)C1CCN(S(=O)(=O)c2ccccc2)CC1 | -8.07%
90 | O=C(COC(=O)c1c2c(nc3ccccc13)/C(=C\c1cccs1)CCC2)Nc1ccccc1Cl | 22% (active)
